Screening results from PubChem BioAssay.
An excerpt weighted towards active compounds, which were near 2.4% of everything screened.
FEN1 inhibitor = human FEN1 inhibition; AID 588795; actives 0.35% (n = 390,000); Potency, µM (series often up to 114 µM), most hits filed as inhibitors; Recombinant FEN1 flap cleavage, fluorescence, 15 min; P39748; also: nearly all actives have a fitted effect of over 65% in size
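Nuclease activity of 10 nM FEN1 was measured after 15 min of room-temperature exposure to titrated compounds, by adding 50 nM flap substrate and reading plates at 0 and 15 min.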
WRN helicase inh = blocks human WRN helicase; WRN helicase unwinding, fluorescent forked duplex, kinetic; Potency, µM (titrated, usually from 114 µM), most hits filed as inhibitors; actives 0.46% (n = 360,000); AID 651768; also: nearly all actives have a fitted effect of over 55% in size
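Screening of the MLSMR collection measured strand separation of a quenched forked DNA duplex (100 nM) by 20 nM WRN with 2 mM ATP, all final. Compounds were preincubated with enzyme 15 min at room temperature.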
Pol kappa inh-1 = blocks human DNA polymerase kappa activity; AID 588579; purified Pol kappa, fluorescent DNA synthesis assay, 10 min; Q9UBT6; Potency, µM (top dose mostly 107 µM), hits mostly inhibitors; actives 0.53% (n = 400,000)
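Enzyme at 10 nM met test compounds for 15 min at room temperature. Substrate addition (50 nM final) began the reaction, which was monitored by fluorescence at 0 and 10 min.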
Pol eta inh-1 = blocks human DNA polymerase eta activity; Q9Y253; recombinant Pol eta, fluorescent DNA replication assay; Potency, µM (doses to about 114 µM), usual class: inhibitors; actives 1.2% (n = 390,000); AID 588591
Target sequence (Q9Y253 whole entry, looked up): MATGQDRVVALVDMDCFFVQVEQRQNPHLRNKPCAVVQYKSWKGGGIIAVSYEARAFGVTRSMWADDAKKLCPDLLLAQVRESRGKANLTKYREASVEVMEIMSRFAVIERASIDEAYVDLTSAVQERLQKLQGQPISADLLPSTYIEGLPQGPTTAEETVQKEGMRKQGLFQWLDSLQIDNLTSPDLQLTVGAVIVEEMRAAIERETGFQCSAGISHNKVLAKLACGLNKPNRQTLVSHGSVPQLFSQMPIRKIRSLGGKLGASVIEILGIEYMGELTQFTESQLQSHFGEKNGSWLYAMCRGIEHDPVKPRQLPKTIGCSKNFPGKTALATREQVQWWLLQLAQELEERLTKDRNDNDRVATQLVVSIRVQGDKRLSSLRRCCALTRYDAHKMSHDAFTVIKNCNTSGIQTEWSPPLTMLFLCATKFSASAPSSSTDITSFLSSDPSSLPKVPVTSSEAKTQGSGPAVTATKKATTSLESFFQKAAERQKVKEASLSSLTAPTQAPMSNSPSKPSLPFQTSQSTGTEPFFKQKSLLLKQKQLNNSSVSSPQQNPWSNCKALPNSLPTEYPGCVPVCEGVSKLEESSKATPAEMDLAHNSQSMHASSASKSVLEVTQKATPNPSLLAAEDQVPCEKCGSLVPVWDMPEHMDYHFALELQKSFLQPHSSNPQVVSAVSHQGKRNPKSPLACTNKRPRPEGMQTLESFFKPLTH
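Pol eta (10 nM) was preincubated with compounds for 15 min at room temperature, after which fluorescent replication substrate (50 nM final) was added to start the reaction. Fluorescence was read kinetically at 0 and 10 min.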
POLI inh = blocks human DNA polymerase iota activity; Q9UNA4; Pol iota fluorescent replication assay, 10 min; Potency, µM (top dose mostly 115 µM), hits mostly inhibitors; actives 1% (n = 390,000); AID 588590
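Fluorescent replication assay read twice, at 0 min and 10 min after adding 50 nM (final) substrate. Enzyme (10 nM) and compounds were first incubated 15 min at room temperature; enzyme-free buffer wells were negative controls.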
Pol beta inh = blocks human DNA polymerase beta activity; P06746; Pol beta primer extension/strand displacement, fluorescence kinetic; Potency, µM (series often up to 114 µM), hits mostly inhibitors; actives 1.3% (n = 340,000); AID 485314
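Values derive from four-parameter Hill fits of normalized kinetic data: reads at 0 and 10 min following addition of 50 nM substrate to 10 nM Pol beta preincubated 15 min with compound.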
TbPGK inh = blocks T. brucei phosphoglycerate kinase; shares compounds with Pol kappa inh-1; Potency, µM (highest dose often 57.5 µM), usual class: inhibitors; actives 79% (n = 500); TbPGK coupled GAPDH assay, Kinase-Glo luminescence; AID 686980; also: nearly all actives have a fitted effect of over 65% in size
POLI cherry-pick = Inhibitors of human DNA polymerase iota, confirmation | AID 720496 | actives 77% (n = 1,500) | Potency, µM, usual class: inhibitors | Pol iota primer extension, TAMRA/BHQ fluorescence | shares compounds with Pol kappa inh-1
GALK inh confirm = galactokinase (human) inhibition, confirmation; shares compounds with Pol eta inh-1; purified GALK, Kinase-Glo ATP depletion luminescence; Potency, µM (doses to about 115 µM), hits mostly inhibitors; actives 70% (n = 150); AID 2015
Redox cycling = redox cycling activity in phenol red-HRP assay; shares compounds with Pol eta inh-1; Phenol red-HRP H2O2 redox cycling, absorbance 600 nm; Potency, µM (doses to about 115 µM), hits mostly inhibitors; actives 40% (n = 150); AID 2035
HEK293 viability = reduces HEK-293 cell viability in GALK counter-screen; shares compounds with Pol eta inh-1; HEK-293 viability, ATP luminescence (CellTiter-Glo), 24/48 h; Potency, µM (highest dose often 46.1 µM), hits mostly inhibitors; actives 10% (n = 170)
Pol kappa inh-2 = Pol kappa (human) inhibition, cherry-pick confirmation; shares compounds with Pol eta inh-1; Potency, µM, usual class: inhibitors; purified Pol-kappa, fluorescent strand-displacement substrate; actives 76% (n = 920)
Pol eta inh-2 = Pol eta (human) inhibition, cherry-pick confirmation; shares compounds with Pol eta inh-1; Pol eta primer extension, TAMRA/BHQ fluorescence, 10 min; Potency, µM, actives largely listed as inhibitors; actives 64% (n = 2,600)
Large screens that a line does not name were inactive (follow-up assays come after a bar, where shown). Calls follow the shape of the dose curve; as a rule, active = well fitted curve in the direction sought with a large enough effect; inconclusive = small, poorly fitted or top-dose-only effect, or another doubt; inactive = no such curve, though single readings can be large; an effect the other way counts as inactive or inconclusive.

O=C(O)CSCC(=O)Nc1ccc(-c2nc3ccccc3s2)cc1	Pol eta inh-1 44.7µM, Pol beta inh inconclusive | TbPGK inh inconclusive
Cn1cccc1C(=O)OCc1nc2ccccc2c(=O)[nH]1	Pol kappa inh-1 71µM, Pol eta inh-1 20µM, POLI inh 18µM (no result: Pol beta inh) | POLI cherry-pick 47 | Pol eta inh-2 inconclusive
O=c1cc(-c2ccc(O)c(O)c2)oc2cc(O)c(C3OC(CO)C(O)C(O)C3O)c(O)c12 (stereo unspecified)	FEN1 inhibitor inconclusive, WRN helicase inh inconclusive, Pol kappa inh-1 20µM, Pol eta inh-1 3.16µM, POLI inh 10µM, Pol beta inh 4.47µM | POLI cherry-pick 42.3 | Pol eta inh-2 19
COc1cccc(CN(C(=O)/C=C/c2ccco2)C2CCS(=O)(=O)C2)c1 (stereo unspecified)	Pol kappa inh-1 89µM, Pol eta inh-1 inconclusive, POLI inh 45µM, Pol beta inh inconclusive | POLI cherry-pick inconclusive | Pol eta inh-2 inconclusive
O=C(CCC(=O)N1CCN(c2ccccn2)CC1)c1cccs1	none (no result: Pol beta inh)
CN(C)c1ccc(-c2nc3ccccn3c2/N=C/c2ccc(Br)cc2)cc1	WRN helicase inh inconclusive | TbPGK inh inconclusive
CSc1nc(SCC(=O)NCc2ccco2)c2c3c(sc2n1)CN(C)CC3	Pol eta inh-1 inconclusive (no result: Pol beta inh)
Nc1ccccc1SC(CC(=O)c1ccccc1)c1ccc([N+](=O)[O-])cc1 (stereo unspecified)	none (no result: FEN1 inhibitor, Pol kappa inh-1, POLI inh, Pol beta inh)
N#C/C(=C(/O)COc1ccc(Cl)cc1)c1nc2ccccc2s1	none | GALK inh confirm inconclusive | Redox cycling inactive | HEK293 viability inactive
COc1cccc(-c2nc(-c3ccc(NC(=O)c4ccncc4)cc3)no2)c1	FEN1 inhibitor inconclusive, Pol eta inh-1 35µM, POLI inh inconclusive, Pol beta inh 14µM | POLI cherry-pick 11 | Pol eta inh-2 11
O=P(c1ccccc1)(c1ccccc1)c1cc(S(=O)(=O)O)ccc1O	Pol kappa inh-1 inconclusive, Pol eta inh-1 20µM, POLI inh 25µM, Pol beta inh 10µM | POLI cherry-pick 24 | Pol kappa inh-2 42 | Pol eta inh-2 60
O=C(N/N=C/c1ccc(-c2cccc([N+](=O)[O-])c2)o1)c1cccs1	none
COc1ccc2nc(NC(=O)c3nc(S(=O)(=O)Cc4ccccc4)ncc3Cl)sc2c1	Pol kappa inh-1 inconclusive, Pol eta inh-1 inconclusive, POLI inh inconclusive, Pol beta inh 5.6µM (no result: WRN helicase inh) | POLI cherry-pick 30 | Pol eta inh-2 76
